Our source for the activity change, negative = inhibition and Potency values is PubChem BioAssay (NCATS).

The structures appear in SMILES notation. Inconclusive results are not listed. The source made the active and inactive calls. Calls come from the whole dose curve.
Potency is the fitted concentration of half-maximal effect.

The test is described as follows: Primary qHTS to identify inhibitors of SARS-CoV-2 cell entry (AID 1645846). Note: nearly all actives have a fitted effect of over 45% in size. The conditions noted are these: SARS-CoV-2 pseudovirus cell entry assay, luminescence; activity change, negative = inhibition: at 57.1 µM (top of the series) unless noted. The procedure, abridged: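 HEK293 cells stably expressing human ACE2, pre-treated 1 h with compound, then infected with MLV particles pseudotyped with Wuhan-Hu-1 spike (C-terminal 19-aa truncation). Luciferase luminescence after 48 h at 37 °C, normalised to spike PP and bald PP.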
In the case of `Cc1onc(-c2ccc(F)cc2)c1COc1ccc(C(=O)N2CCS(=O)(=O)CC2)cn1`, the activity change, negative = inhibition was -25.8%.
For `CN(C)CCNC(=O)NC[C@H]1CC[C@@H]2[C@H](O1)c1cc(C(F)(F)F)ccc1N[C@H]2c1ccccc1`, the Potency is 25.1 µM (active).
Regarding `Cc1c(NC(=O)c2cc(C(N)=O)nc3cc(F)ccc23)c(C(F)(F)F)nn1Cc1ccc(C#N)cc1`, the activity change, negative = inhibition was -65.9%.
As for `Nc1nccc2c1ncn2[C@@H]1C=C(CO)[C@@H](O)[C@H]1O`, the activity change, negative = inhibition is -51.3%.
Consider `Clc1ccc(-c2nc3sccn3c2/C=N/OCc2ccc(Cl)c(Cl)c2)cc1`, for which the activity change, negative = inhibition is -8.8%.
On the same count and under the same terms, to `N#Cc1ccc(C2CCCc3cncn32)cc1` (stereo not given) belongs -13.4% [at 27.1 µM].
On to `C=C1CC[C@@H]2[C@](C)(CO)[C@H](O)CC[C@@]2(C)[C@@H]1C/C=C1/C(=O)OC[C@H]1O`, for which the Potency is 25.1 µM (active).
`N#Cc1cc2cc(CN3CCC(Nc4ncnc5sc(CC(F)(F)F)cc45)CC3)c(O)cc2n1Cc1cn[nH]c1`: the Potency was 17.8 µM (active).
On to `Cn1cc(-c2cnn3c(N)c(Br)c([C@@H]4CCCNC4)nc23)cn1`, for which the Potency is 35.5 µM (active).
As for `CC(=O)c1cnc2ccc(-c3cc(Cl)c(O)c(Cl)c3)nc2c1NC1CCC(CN(C)C)CC1` (stereo not given), the activity change, negative = inhibition is -98.1% [at 11.3 µM].
For the compound `Nc1ccc(/C=C/C(=O)NCc2cc3cc(-c4ccc(C(=O)N5CCC(F)(F)CC5)cc4)cc(-c4ccc(F)cc4)c3o2)cn1`, the activity change, negative = inhibition was -96.3%.
For `C/C=C1\NC(=O)[C@H]2CSSCC/C=C\[C@H](CC(=O)N[C@H](C(C)C)C(=O)N2)OC(=O)[C@H](C(C)C)NC1=O`, the Potency is 7.08 µM (active).
`C/C(=N\NC(=S)N1CCC1)c1ccccn1`: the activity change, negative = inhibition was -96.5%.
For the compound `CNCCn1c(=O)c2cc(OC)c(OC)cc2c2cnc3cc4c(cc3c21)OCO4`, the activity change, negative = inhibition is -98.1% [at 11.3 µM].
For `COc1nc(OCc2cccc(-c3ccccc3)c2C)ccc1CNCCNC(C)=O`, the Potency is 11.2 µM (active).
On to `CN1CCN(c2ccc(OC(F)(F)F)c(Nc3ncc4c(n3)-c3c(c(C(N)=O)nn3CCO)CC4)c2)CC1`, for which the activity change, negative = inhibition was -77.5%.
Consider `Cc1cc2c(F)c(Oc3ncnn4cc(OCC(C)OC(=O)C(C)N)c(C)c34)ccc2[nH]1` (stereo not given), for which the Potency is 11.2 µM (active).
As for `Nc1nc2c(c(=O)[nH]1)N1CN(c3ccc(C(=O)N[C@@H](CCC(=O)O)C(=O)O)cc3)CC1CN2` (stereo not given in full), the activity change, negative = inhibition is -83.8%.
On the same count and under the same terms, with `CC(C)(O)CS(=O)(=O)Nc1ccc2c(c1)CCN(C(=O)COc1cccnc1)C2` the figure was -97.4%.
`C[C@]12CC[C@H](O)C[C@H]1CCC1C2CC[C@]2(C)[C@@H](c3ccc(=O)oc3)C[C@H]3O[C@]132` (stereo not given in full): the Potency was 7.08 µM (active).
Regarding `COC(C)(C)CCn1nc(Nc2c(C)cccc2C)c2cnc(Nc3ccc(OCCN4CCCC4)c(F)c3)nc21`, the Potency was 11.2 µM (active).
With `COc1cc(N2CCN(C(C)=O)CC2)ccc1Nc1ncc(Cl)c(Nc2ccc(N3CCN(C(C)=O)CC3)cc2OC)n1`, the activity change, negative = inhibition is -12.2%.
Still for that read-out and setting: with `COc1ccc(S(=O)(=O)Nc2cc(-c3csc(C#N)c3)ccc2C)cc1` the figure was -92%.
Still for that read-out and setting: to `C[C@H]1[C@H](C)CC[C@]2(C(=O)O)CC[C@]3(C)C(=CC[C@@H]4[C@@]5(C)CC[C@H](O)C(C)(C)[C@@H]5CC[C@]43C)[C@H]12` belongs 0.662%.
As to `COc1ccc(N2C(=O)N(c3c(C)cccc3Cl)Cc3cnc(Nc4ccc(C5CCN(C)CC5)cc4OC)nc32)nc1`, the Potency was 35.5 µM (active).
On to `Fc1cccc(-n2cnc3c(NCc4nc5c(F)c(F)ccc5[nH]4)nc(N4CCOCC4)nc32)c1`, for which the activity change, negative = inhibition was -62.7%.
With `COc1cc(OCc2cccc(-c3ccccc3)c2C)cc(OC)c1CN1CCCC[C@H]1C(=O)O`, the activity change, negative = inhibition was -88.4%.
As for `CC(=O)NCC(=O)N1[C@@H]2CC[C@H]1c1ccc(Nc3ncc(C(F)(F)F)c(NC4CCC4)n3)cc12`, the Potency is 3.16 µM (active).
Turning to `FC(F)(F)c1ccc(CNc2ccc(Cc3c[nH]c4ncc(Cl)cc34)cn2)cn1`, the activity change, negative = inhibition was -1.72%.
On to `CN(C)CCOc1ccc(-c2nc(-c3ccc4c(c3)CC/C4=N\O)c(-c3ccncc3)[nH]2)cc1`, for which the Potency was 12.6 µM (active).
In the case of `N#C/C(=C1/Nc2ccccc2S1)c1ccnc(OCc2ccc(CN3CCOCC3)cc2)n1`, the activity change, negative = inhibition is -97.6%.
For the compound `CC(C)Oc1ccc(-c2nc(-c3cccc4c3CC[C@@H]4NCCO)no2)cc1C#N`, the Potency entry is “inactive”.
As to `O=C(NCc1ccc(S(=O)(=O)c2cccc(C(F)(F)F)c2)cc1)c1cnc2[nH]ncc2c1`, the activity change, negative = inhibition is -97.3%.
Regarding `Cc1c(F)cccc1NC(=O)Nc1ccc(Cl)c(S(=O)(=O)[C@H]2CCCNC2)c1O`, the Potency entry is “inactive”.
With `COc1ccc([C@@H]2CC(=O)c3c(O)cc(O[C@@H]4O[C@H](CO[C@@H]5O[C@@H](C)[C@H](O)[C@@H](O)[C@H]5O)[C@@H](O)[C@H](O)[C@H]4O)cc3O2)cc1O`, the Potency entry is “inactive”.
